Broadly, the AC50 is the midpoint of the concentration-response curve, whichever way the signal moves.

SMILES strings stand for the structures. Values joined by “and” are separate entries in the source; they are usually repeats but may differ in a detail not shown here. Equal entries are not always repeated. Active and inactive are the calls of the source. Rule for the calls: active = hit-call score of the fitted dose curve at least 0.9, where 1 is the maximum; inactive = score below 0.9.

Experimental findings from PubChem BioAssay (EPA / NIEHS) are described below.

Read-out in the test: Cytochrome P450 4A22 (Homo sapiens) (UniProt Q5TCH4)
Description: LTEA_HepaRG_CYP4A22: Life Technologies and Expression Analysis (LTEA) Assay for Cytochrome P450 4A22 (CYP4A22) using HepaRG (AID 2283495). Particulars: mRNA level, 48 h; actives raise or lower the signal. The protocol: LTEA_HepaRG is a cell based, multiplexed-readout assay that uses HepaRG, a human liver cell line, with measurements taken at 48 hours after chemical dosing on a 96-well plate.LTEA_HepaRG_CYP4A22 is one of 102 assay component(s) measured in the LTEA HepaRG cell culture assay. It is a marker of NR mediated metabolism.Data from the assay component LTEA_HepaRG_CYP4A22 was analyzed into 1 endpoint. This assay endpoint, LTEA_HepaRG_CYP4A22, was analyzed with bidirectional fitting relative to DMSO as the negative control and baseline of activity. Using a type of inducible reporter, measures of mRNA induction for gain or loss-of-signal activity can be used to understand regulation of transcription factor activity. To generalize the intended target to other relatable targets, this assay endpoint is annotated to the cyp intended target family, where the subfamily is xenobiotic metabolism.
A total of 1060 chemcials from the ToxCast library were tested in eight-point concentration-response experiments. Cell culture and cytotoxicity assays were conducted at Thermo Fisher Scientific's Custom Services facility (Madison, WI). A single lot of human HepaRG cells (Thermo Fisher Scientific, Frederick, MD) was used for the cell culture experiments. 96-well format collagen type I coated plates of human HepaRG cells were prepared using established methods. Briefly, cryopreserved HepaRG cells were thawed, plated at a density of approximately 100,000 cells/well in HepaRG Thaw, Plate, and General Purpose media (HPRG770, Thermo Fisher Scientific), and incubated for 48 hours. 0.5% DMSO was selected as vehicle control to balance the requisite need of DMSO in HepaRG cultures to maintain differentiation (for example, baseline metabolism, proportions of hepatocytes vs. cholangiocytes), while enabling further hepatic receptor pathway activation (for example, PXR and CAR) in response to chemical exposure. 48 hours after plating, the culture medium was replaced with HepaRG Serum-Free Incudtion Media. Cells were exposed to each test chemical in duplicate and maintained in CO2 incubators for another 48 hours. Chemical plates were thawed to room temperature and 200x concentrations of treatment groups were prepared. 8-point conentration-reponse curves were made with the highest exposure at 100 uM, followed by half-log dilutions, all in 0.5% DMSO. Each test plate contained variouse controls, induction positive controls (1mM phenobarbital), cytotoxicity positive controls ([…] aflatoxin B1), vehicle controls (0.5% DMSO), and total lysis controls (0.5% DMSO). Cell morphology images were taken using an Essen IncuCyte FLR automated microscope, with six 96-well plates imaged in about 24 minutes. Images were captured and exported and JPEG files. Spent culture media was transfered to black-well plates for the LDH assay, and remaining media was sorted at -80 C for later use. Cells were treated with RLT buffer and frozen until shipped for gene expression analysis. Total RNA was isolated from the cell suspension in 75 uL of Buffer RLT (Qiagen, Germantown, MD 20874) by Quintiles/Expression Analysis (Durham, NC) using a custom isolation procedure. Total RNA from each plate well was transferred to a preamplification plate. Fluidigm's 96.96 Dynamic ArrayTM (Fluidigm, Amsterdam, the Netherlands) technology was used for gene expression analyses by quantitative reverse transcription polymerase chain reaction (qRT-PCR, performed by Quintiles/Expression Analysis, Durham, NC)89. Standard TaqManTM Assays (Applied Biosystems/ThermoFisher Scientific, Foster City, CA) were used to assess the expression of 93 genes selected based on their selectivity and sensitivity to important hepatic receptors known to be modulated by environmental chemicals; importance in human hepatocyte functionality; and hepatotoxicity. […]
As to `COC(=O)c1ccccc1C(=O)O`, the outcome was inactive.

Regarding `N#CSCSc1nc2ccccc2s1`, the AC50 was 90.5 µM (active).

In the case of `CCCN(CCC)C(=O)SCC`, the molecule was called inactive.

As for `CC1(C)C(C=C(Cl)Cl)C1C(=O)OCc1cccc(Oc2ccccc2)c1` (stereo not given), the outcome was inactive.

Turning to `CCCCC(CC)CN1C(=O)C2C3C=CC(C3)C2C1=O` (stereo not given), the AC50 is 62.5 µM (active).

As to `O=C(c1ccccc1)C1CCCCC1`, the molecule was classed as inactive.

For `CCOC(=O)C(C)Oc1ccc(Oc2nc3ccc(Cl)cc3o2)cc1` (stereo not given), the molecule was called inactive.

With `CCOC(=O)C(C)Oc1ccc(Oc2cnc3cc(Cl)ccc3n2)cc1` (stereo not given), the AC50 is 43 µM (active).

`O=C(O)c1ccccc1`: the result was inactive.

As to `CCCCOC(=O)C(C)Oc1ccc(Oc2ccc(C(F)(F)F)cn2)cc1` (stereo not given), the outcome was inactive.

Consider `CCCN(CCC)c1c([N+](=O)[O-])cc(C(F)(F)F)c(N)c1[N+](=O)[O-]`, for which the half-maximal activity concentration (AC50) is 22 µM (active).

On to `CCCCCCC(C)OC(=O)COc1nc(F)c(Cl)c(N)c1Cl` (stereo not given), for which the result was inactive.

As to `CC(=O)S[C@@H]1CC2=CC(=O)CC[C@]2(C)[C@H]2CC[C@@]3(C)[C@@H](CC[C@@]34CCC(=O)O4)[C@H]12`, the AC50 is 50 µM (active).

As to `N[C@@H](Cc1cc(I)c(Oc2ccc(O)c(I)c2)c(I)c1)C(=O)O`, the AC50 was 0.00445 µM (active).

As to `CSC(=O)c1cccc2nnsc12`, the outcome was inactive.

Turning to `OB(O)O`, the result was inactive.

`COC(=O)c1ccc(I)cc1S(=O)(=O)NC(=O)Nc1nc(C)nc(OC)n1`: the molecule was called inactive.

For the molecule `Oc1ccc(C(c2ccc(O)cc2)C(Cl)(Cl)Cl)cc1`, the outcome was inactive.

Turning to `C#C[C@]1(O)CC[C@H]2[C@@H]3CCC4=CC(=O)CC[C@@H]4[C@H]3CC[C@@]21CC`, the molecule was called inactive.

On to `CCOC(=O)NCCOc1ccc(Oc2ccccc2)cc1`, for which the AC50 was 83.2 µM (active).

Consider `c1ccc(Nc2ccccc2)cc1`, for which the outcome was inactive.

In the case of `CC(C)(c1ccc(O)cc1)c1ccc(O)cc1`, the molecule was classed as inactive.

For the molecule `COC(=O)CSc1cc(N=c2sc(=O)n3n2CCCC3)c(F)cc1Cl`, the result was inactive.

In the case of `CN(C)C(=O)Nc1ccc(Cl)c(Cl)c1`, the call was inactive.

As to `CCCCOCCOCCOCc1cc2c(cc1CCC)OCO2`, the molecule was classed as inactive.

Consider `CCCCC(CC)COC(=O)c1ccccc1C(=O)O` (stereo not given), for which the result was inactive.

For the molecule `S=C(S)NCCNC(=S)S.[Mn+2].[S-]C([S-])=NCCN=C([S-])[S-].[Zn+2]`, the AC50 was 1.38 µM (active) and 1.35 µM (active).

For the molecule `c1ccc2[nH]c(-c3cscn3)nc2c1`, the call was inactive.

With `O=C(c1ccc(O)cc1O)c1ccc(O)cc1O`, the result was inactive.

In the case of `O=C(O)C1(C(=O)Nc2ccc(Cl)cc2Cl)CC1`, the AC50 was 80.7 µM (active).

`Cc1nn(C)c(Oc2ccccc2)c1C=NOCc1ccc(C(=O)OC(C)(C)C)cc1`: the half-maximal activity concentration (AC50) is 2.91 µM (active).

As for `CCCOC(=O)NCCCN(C)C`, the molecule was called inactive.

In the case of `CCN(Cc1c(F)cccc1Cl)c1c([N+](=O)[O-])cc(C(F)(F)F)cc1[N+](=O)[O-]`, the result was inactive.

For the molecule `CCOC(=O)c1ccc(O)cc1`, the molecule was called inactive.

`CCNc1nc(N)nc(Cl)n1`: the call was inactive.

As to `CC(=O)[C@H]1CC[C@H]2[C@@H]3CCC4=CC(=O)CC[C@]4(C)[C@H]3CC[C@]12C`, the AC50 is 31.1 µM (active).

Take `CCC(C)OC(=O)N1CCCCC1CCO` (stereo not given): the molecule was called inactive.

`C=CCOC(Cn1ccnc1)c1ccc(Cl)cc1Cl` (stereo not given): the AC50 is 18.6 µM (active).

Regarding `CCSC(=O)N(CC(C)C)CC(C)C`, the molecule was called inactive.

Consider `O=C(Nc1ccc([N+](=O)[O-])cc1Cl)c1cc(Cl)ccc1O`, for which the AC50 is 14.2 µM (active).
